Only some compounds are listed: those with a hit (about 1.6% of all), similar ones and a draw of the others.
Smad3 FoxH1 inh: Smad3/FoxH1 peptide binding inhibitors, primary screen, biochemical, TR-FRET | 0.29% of 88,000 active | AID 630, 2007 | inhibition, % at 25 µM | TR-FRET Smad3/Dy647-FoxH1 peptide binding, europium anti-His;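 active = compounds that reduce the energy-transfer binding signal between the protein and its labelled peptide by more than half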;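 note: 0% = Smad3 plus labelled peptide maximal FRET and 100% = peptide-only background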
Plk1 PBD FP: Plk1 polo box domain binding inhibitors, primary screen, biochemical, fluorescence polarization; Plk1 PBD phosphopeptide binding; inhibition, %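 (tested at about 20 µM)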; 0.13% of 97,000 active; AID 693, 2007; in the data active = inhibition above about 34%, passing the limit was not always enough
Target sequence (P53350 whole entry, looked up, the tested form may be a part): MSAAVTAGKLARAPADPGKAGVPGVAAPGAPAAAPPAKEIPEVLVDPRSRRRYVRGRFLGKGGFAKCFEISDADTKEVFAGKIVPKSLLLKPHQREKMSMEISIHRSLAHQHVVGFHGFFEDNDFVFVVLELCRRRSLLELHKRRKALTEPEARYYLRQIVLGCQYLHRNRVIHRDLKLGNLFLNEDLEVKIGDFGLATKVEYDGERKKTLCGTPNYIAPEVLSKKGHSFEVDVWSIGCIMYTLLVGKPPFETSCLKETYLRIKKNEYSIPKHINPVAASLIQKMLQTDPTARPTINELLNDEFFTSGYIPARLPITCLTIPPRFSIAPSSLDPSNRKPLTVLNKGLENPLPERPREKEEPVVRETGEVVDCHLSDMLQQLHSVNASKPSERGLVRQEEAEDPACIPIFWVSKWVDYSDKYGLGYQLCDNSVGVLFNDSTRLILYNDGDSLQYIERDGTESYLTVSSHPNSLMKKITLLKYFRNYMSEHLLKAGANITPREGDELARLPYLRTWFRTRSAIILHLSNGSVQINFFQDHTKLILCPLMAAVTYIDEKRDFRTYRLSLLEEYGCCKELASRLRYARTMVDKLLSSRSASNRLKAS
PLK1 kinase inh: human PLK1 kinase inhibitors, primary screen, biochemical, TR-FRET. Serine/threonine-protein kinase PLK1 (Homo sapiens), P53350. recombinant PLK1 kinase, TR-FRET peptide phosphorylation. inhibition, % at 10 µM. 0.53% of 97,000 active. AID 619, 2007;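 active = inhibition of 50% or more in the single-concentration screen; inactive = inhibition below 50%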;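 note: 0% = DMSO max control and 100% = H-89 dihydrochloride min control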
FAK inh: FAK kinase inhibitors, primary screen, biochemical. Focal adhesion kinase 1 (Homo sapiens), Q05397. biochemical FAK kinase activity assay. inhibition, %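 (tested at 7 µM)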. 0.84% of 97,000 active;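 note: 0% = DMSO and 100% = reference compound high control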
EphB4 ephrin blk: EphB4-ephrin-B2 interaction antagonists, primary screen, biochemical, TNYL-RAW peptide probe, fluorescence polarization; Ephrin type-B receptor 4 (Homo sapiens), P54760; AID 720, 2007; EphB4 LBD / TNYL-RAW-Alexa532 peptide; inhibition, % at 7 µM; 0.15% of 97,000 active;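 active = inhibition above the screen-wide mean inhibition plus 3 SD, cut at about 15% in these data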;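 note: 0% = DMSO wells and 100% = excess unlabeled TNYL-RAW peptide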
FAK inh confirm: FAK kinase inhibitors, retest, confirmation, biochemical; AID 794, 2007; inhibition, % at 7 µM; FAK kinase biochemical inhibition assay; shares compounds with FAK inh; 28% of 750 active
Numbers without * were called inactive; . = no result given. Cut-off read from the data, not from the text of the source, unless noted: active = inhibition above about 19%; inactive = the rest.

SMILES	Smad3 FoxH1 inh	Plk1 PBD FP	PLK1 kinase inh	FAK inh	EphB4 ephrin blk	FAK inh confirm
Cc1cc(OCC(=O)Nc2ccc(N3CCCC3)cc2)cc(C)c1Cl	-5	5	-8	33*	6	17
COc1cccc(CN2CC(O)=C(c3nc(-c4ccc(Cl)cc4)cs3)C2=N)c1	.	-10	-3	32*	4	26*
COc1ccc(C(=O)c2sc3nc(-c4ccccc4)ccc3c2N)cc1OC	.	-21	-22	59*	-3	34*
Cc1ncc(CO)c(CN)c1O	12	.	.	.	.	.
Cc1ccc(OC(=O)c2ccccc2P(=O)(O)O)cc1	12	11	-7	50*	-8	44*
O=C(c1cc2ccccc2oc1=O)N1CCN(c2ncccn2)CC1	4	-6	-5	0	6	.
Cc1cc2c(cc1C)NC(c1cccnc1)C1=C(CC(C)(C)CC1=O)N2 (stereo not drawn)	4	12	-5	-1	4	.
Cc1ccc(C(=O)NNC(=O)CSc2nnc3c(n2)[nH]c2ccc(F)cc23)cc1	.	-8	-12	69*	0	39*
Cc1ccc(NC(=O)Cn2cncc2-c2ccc([N+](=O)[O-])cc2)cc1C	.	5	-1	24*	-3	9
COC(=O)C(C)Sc1nnc(Cc2cc(=O)[nH]c(=O)[nH]2)n1-c1cccc(OC)c1 (stereo not drawn)	6	-1	-6	-3	3	.
CC(=O)c1cc(C#N)c(SCc2ccc(F)cc2)nc1C	-15	-12	-12	0	6	.
O=C(Cn1c(=O)oc2cc(S(=O)(=O)N3CCCCCC3)ccc21)NC1CCCCCCC1	-5	23	12	22*	1	6
O=C(c1ccco1)N(CCC(c1ccccc1)c1ccco1)Cc1ccco1 (stereo not drawn)	.	-11	-16	20*	1	4
COc1cc(C2Nc3ccc4ncccc4c3C3=C2C(=O)CC(C)(C)C3)cc(OC)c1O (stereo not drawn)	17	7	-4	47*	-6	34*
Cc1ccc2nc3c(cc(C(N)=S)c(=N)n3CCCOC(C)C)c(=O)n2c1	4	11	-2	28*	4	-2
COc1ccc(-c2ccc3c(N)c(C(=O)c4ccc(OC)c(OC)c4)sc3n2)cc1	.	-11	-17	35*	5	25*
Nc1ccc(C(=O)C[C@H](N)C(=O)O)cc1O	3	.	.	.	.	.
Oc1ccc(N=Cc2ccc(O)c(O)c2)cc1	.	-19	35	22*	-6	2
CCN1C(=O)c2cccc3c(S(=O)(=O)NCc4ccco4)ccc1c23	-2	-4	-19	21*	9	4
Nc1nc(SCCC2CCCCC2)c2[nH]cnc2n1	12	.	.	.	.	.
O=[N+]([O-])c1cccc(/C=N/Nc2ccc3ccccc3n2)c1O	4	.	.	.	.	.
COc1cccc(-c2nc(-c3ccccn3)no2)c1	4	-1	-12	98*	4	-2
CCCCc1cc(=O)oc2cc(C)c(CN3CCCC3)c(O)c12	11	14	-10	21*	6	1
O=C(c1cccc(S(=O)(=O)N2CCCC2)c1)N1CCN(c2ccccc2F)CC1	-9	-16	-10	35*	4	-1
CN1CCC[C@H]1c1cccnc1.O=C(O)c1ccccc1O.O=C([OH2+])c1ccccc1O.O=C([OH2+])c1ccccc1O.O=C([OH2+])c1ccccc1O.[Mn]	19	.	.	.	.	.
SMILES	Smad3 FoxH1 inh	Plk1 PBD FP	PLK1 kinase inh	FAK inh	EphB4 ephrin blk	FAK inh confirm
COc1ccc(/C=N/NC(=O)CCCOc2ccc(Cl)cc2Cl)cc1[N+](=O)[O-]	.	-15	-8	23*	-7	9
Cc1ccc2c(n1)sc1c(N)ncnc12	11	-13	26	49*	-8	18
CCCNc1cc(C)c(C#N)c2nc3ccccc3n12	-3	8	-8	0	-8	.
O=C(O)[C@@H]1[C@H](C(=O)Nc2ccccc2)[C@@H]2C=C[C@H]1O2	9	.	.	.	.	.
NC(N)=N/N=C/c1ccc(O)c(C(=O)O)c1	18	.	.	.	.	.
CCCCN1CC(O)=C(c2nc(-c3ccc(Cl)cc3)cs2)C1=N	-43	-32	-7	32*	14	12
CC(C)NCC[C@@H](O)c1cc2ccccc2o1	5	.	.	.	.	.
Cc1ccccc1-n1c(SCC(=O)c2cc(C)n(C)c2C)nnc1-c1cccnc1	-12	20	-14	-2	-3	.
CCOC(=O)c1[nH]c(COC(=O)CCOc2ccccc2OC)c(C(=O)OCC)c1C	.	4	-8	1	-1	.
CCc1ccc(C(=O)CC2(O)C(=O)N(CN3CCOCC3)c3ccccc32)cc1 (stereo not drawn)	5	0	-10	0	-6	.
CCOC(=O)C1=C(c2ccccc2)OC(N)=C(C#N)C1C1CCCCC1 (stereo not drawn)	3	-13	-6	24*	-8	21*
CCOC(=O)c1cccc(C(=O)Oc2ccccc2)n1	1	3	-27	1	3	.
C[C@H](CCC(=O)O)[C@H]1CC[C@H]2[C@@H]3[C@@H](O)C[C@H]4C[C@@H](O)CC[C@]4(C)[C@H]3C[C@@H](O)[C@]12C	12	.	.	.	.	.
Cc1ccc(-[n+]2cc(=O)o[nH]2)cc1	-3	.	.	.	.	.
CCCCOc1ccc(CNC(=S)N/N=C/c2ccc(OC)c(OC)c2)cc1	.	-12	-2	-3	3	.
Nn1c(Nc2ccccc2)nc2ccccc21	-16	18	-10	-3	-5	.
CCc1nc(Sc2nc(C)cc(C)n2)c2oc3ccccc3c2n1	8	26	-10	22*	3	5
O=C(Oc1ccccc1Cl)c1ccccc1P(=O)(O)O	-2	-26	-9	72*	1	68*
Cc1nn(-c2ccccc2)c(Cl)c1/C=N/Nc1ccc(S(=O)(=O)Nc2ccccc2C(=O)O)cc1[N+](=O)[O-]	9	-4	2	19*	2	5
COC(=O)CC[C@@H](C)[C@H]1CC[C@H]2[C@@H]3CC[C@H]4C[C@@H]5CC[C@@]4(C)[C@]3(O5)[C@H](Br)[C@@H](Br)[C@]12C	-10	.	.	.	.	.
Cc1cc2ncn(S(=O)(=O)N(C)C)c2cc1C	2	-17	-4	19*	0	5
CC1CCc2c(sc3nn[nH]c(=O)c23)C1 (stereo not drawn)	2	-5	-1	26*	-5	7
O=C1C(=O)c2c(C(=O)c3ccccc3)coc2-c2ccccc21	0	3	-12	32*	-1	20*
N#Cc1cccc(NC(=O)c2ccccc2C(=O)O)c1	10	-16	-3	22*	-3	13
CC(=O)c1cc2c(cc1NC(=O)CN1CCCCCCC1)OCO2	12	23	-2	-1	0	.
Cc1ccc(C(C(=O)NC2CCCC2)N(Cc2cccs2)C(=O)c2csnn2)o1 (stereo not drawn)	-5	-4	-2	2	6	.

Screening data as filed in PubChem.
